Source: PubChem BioAssay
The source made the active and inactive calls.

Key:
[1] = optical density shifts of acrAB sulA E. coli – strain DRC41, OD650, 48 h, E. coli filamentation inducer project, primary screen (AID 1152); details: higher = more signal, called active from +8 up or from −8 down;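 note: E. coli MC1000 strain DRC41 lacking acrAB efflux pump and sulA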
[2] = probe aLefty1 binding on compound microarray – biochemical, small-molecule microarray, 635/667 nm fluorescence, primary screen (AID 1153); details: higher = more signal;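 note: score merges spot fluorescence with signal-to-noise ratio from the scanned slide images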
[3] = plasmodial surface anion channel blockers, osmotic lysis – cell-based, P. falciparum Indochina, OD700, 1 h, primary screen (AID 1154); details: P. falciparum Indochina infected RBC osmotic lysis, higher = more signal, called active from +8 up or from −8 down
[4] = plasmodial surface anion channel blockers, osmotic lysis – cell-based, P. falciparum Indochina, OD700, 2 h, primary screen (AID 1155);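 note: lysis reports solute entry through the parasite surface anion channel PSAC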; details: P. falciparum Indochina infected erythrocytes, higher = more signal, called active from +8 up or from −8 down
[5] = changes in parasitized red cell lysis, either direction – P. falciparum Indochina, OD700, 3 h, PSAC antagonist project, primary screen (AID 1156); details: P. falciparum-infected erythrocytes, osmotic lysis, higher = more signal, called active from +8 up or from −8 down
[6] = plasmodial surface anion channel blockers, osmotic lysis – cell-based, P. falciparum Indochina, OD700, 18 h, primary screen (AID 1157); details: P. falciparum Indochina infected erythrocytes, osmotic lysis OD700, 18 h; higher = more signal, called active from +8 up or from −8 down
[7] = S6 kinase pathway phospho-S6 level changes – cell-based, A549, cytoblot, luminescence, serum-stimulated, primary screen (AID 1158); details: 5 h, higher = more signal;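 note: serum-stimulated A549 lung adenocarcinoma cells; signal is phosphorylated S6 detected by cytoblot immunostaining with HRP secondary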
[8] = biological target: NADPH oxidase 2 (Homo sapiens) (UniProt P04839); assay: compounds shifting NOX2 Amplex Red fluorescence – cell-based, HEK293-NOX2, PMA-stimulated, NOX inhibitor project, primary screen (AID 1159); details: 45 min, higher = more signal, called active from +8 up or from −8 down; note: test concentration not given here
[9] = biological target: NADPH oxidase 4 (Homo sapiens) (UniProt Q9NPH5); assay: compounds shifting NOX4 Amplex Red fluorescence – cell-based, HEK293-NOX4, tetracycline-induced, NOX inhibitor project, primary screen (AID 1160); details: HEK293-NOX4, Amplex Red H2O2 fluorescence, 45 min; higher = more signal, called active from +8 up or from −8 down
[10] = biological target: NADPH oxidase 5 (Homo sapiens) (UniProt Q96PH1); assay: compounds shifting NOX5 Amplex Red fluorescence – cell-based, HEK293-NOX5, NOX inhibitor project, primary screen (AID 1161); details: HEK293-NOX5, ionomycin, 45 min, higher = more signal
Sequence of NADPH oxidase 5 (Homo sapiens) (Q96PH1 whole entry, looked up): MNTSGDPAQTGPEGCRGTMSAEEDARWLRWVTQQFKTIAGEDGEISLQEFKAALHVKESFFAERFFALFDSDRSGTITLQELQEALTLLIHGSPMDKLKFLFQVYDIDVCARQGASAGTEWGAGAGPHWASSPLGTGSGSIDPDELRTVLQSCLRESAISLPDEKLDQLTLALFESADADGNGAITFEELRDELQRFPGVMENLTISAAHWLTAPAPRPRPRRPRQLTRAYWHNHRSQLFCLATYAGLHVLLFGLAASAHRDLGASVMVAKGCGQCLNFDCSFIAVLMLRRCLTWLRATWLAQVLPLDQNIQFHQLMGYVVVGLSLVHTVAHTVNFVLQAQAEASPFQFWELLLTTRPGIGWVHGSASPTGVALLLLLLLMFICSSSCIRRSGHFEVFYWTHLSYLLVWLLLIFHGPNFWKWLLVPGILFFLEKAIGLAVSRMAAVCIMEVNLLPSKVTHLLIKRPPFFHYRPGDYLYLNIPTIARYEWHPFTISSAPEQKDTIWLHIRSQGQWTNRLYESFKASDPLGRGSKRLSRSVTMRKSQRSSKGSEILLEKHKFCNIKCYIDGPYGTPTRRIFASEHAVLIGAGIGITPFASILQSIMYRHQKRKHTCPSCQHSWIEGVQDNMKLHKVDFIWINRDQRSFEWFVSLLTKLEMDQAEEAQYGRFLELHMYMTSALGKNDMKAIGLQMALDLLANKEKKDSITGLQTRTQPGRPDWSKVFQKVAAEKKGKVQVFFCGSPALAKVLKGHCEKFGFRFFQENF

Sequence of NADPH oxidase 2 (Homo sapiens) (P04839 whole entry, looked up): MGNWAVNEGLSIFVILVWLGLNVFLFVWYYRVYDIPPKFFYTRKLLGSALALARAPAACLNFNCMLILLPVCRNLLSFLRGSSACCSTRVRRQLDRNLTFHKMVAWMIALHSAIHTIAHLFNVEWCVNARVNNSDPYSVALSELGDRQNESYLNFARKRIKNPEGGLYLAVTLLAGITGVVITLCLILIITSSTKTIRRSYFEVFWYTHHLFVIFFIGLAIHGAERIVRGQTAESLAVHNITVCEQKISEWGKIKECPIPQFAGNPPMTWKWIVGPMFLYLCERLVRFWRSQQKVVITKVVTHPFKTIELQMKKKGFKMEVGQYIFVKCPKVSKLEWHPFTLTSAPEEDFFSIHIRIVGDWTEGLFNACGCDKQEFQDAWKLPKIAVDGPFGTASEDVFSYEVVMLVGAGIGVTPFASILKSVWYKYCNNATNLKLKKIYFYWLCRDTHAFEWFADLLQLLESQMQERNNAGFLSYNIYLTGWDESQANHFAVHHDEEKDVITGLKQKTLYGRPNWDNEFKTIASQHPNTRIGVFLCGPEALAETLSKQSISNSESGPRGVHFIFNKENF
Sequence of NADPH oxidase 4 (Homo sapiens) (Q9NPH5 whole entry, looked up): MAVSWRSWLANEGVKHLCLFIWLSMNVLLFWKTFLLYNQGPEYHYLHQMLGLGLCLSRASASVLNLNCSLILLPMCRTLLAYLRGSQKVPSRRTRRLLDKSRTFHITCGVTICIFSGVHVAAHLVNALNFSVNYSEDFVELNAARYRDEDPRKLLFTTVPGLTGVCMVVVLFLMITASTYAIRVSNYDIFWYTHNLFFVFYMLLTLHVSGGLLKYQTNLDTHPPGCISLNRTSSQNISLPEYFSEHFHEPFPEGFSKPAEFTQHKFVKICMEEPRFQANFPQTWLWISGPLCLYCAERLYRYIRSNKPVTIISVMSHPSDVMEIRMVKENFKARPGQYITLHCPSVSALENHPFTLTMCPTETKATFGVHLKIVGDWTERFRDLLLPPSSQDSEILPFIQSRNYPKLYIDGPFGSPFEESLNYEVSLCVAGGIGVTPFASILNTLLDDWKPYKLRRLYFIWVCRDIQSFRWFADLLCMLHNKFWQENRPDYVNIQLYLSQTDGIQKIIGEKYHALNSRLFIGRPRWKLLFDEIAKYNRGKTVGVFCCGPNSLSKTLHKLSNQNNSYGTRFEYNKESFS

| Compound | z-score [1] | composite z-score [2] | z-score [3] | z-score [4] | z-score [5] | z-score [6] | z-score [7] | z-score [8] | z-score [9] | z-score [10] |
| --- | --- | --- | --- | --- | --- | --- | --- | --- | --- | --- |
| CC(C)[C@H](NC(=O)OC(C)(C)C)[C@@H](O)CC(=O)C(C)(C)C | 0.14 (inactive) | -0.267 | -0.0522 (inactive) | 0.0094 (inactive) | 0.155 (inactive) | 0.126 (inactive) | 0.372 | 2.2 (inactive) | 0.34 (inactive) | 0.195 |
| COc1ccc(OC[C@H]2CN3[C@@H](CC[C@@H](C)[C@@H]3c3ccc(Br)cc3)C(=O)O2)cc1 | -0.228 (inactive) | 0.0861 | 2.04 (inactive) | 1.25 (inactive) | 0.345 (inactive) | 0.343 (inactive) | 0.936 | -0.783 (inactive) | -1.61 (inactive) | -0.392 |
| COC(=O)[C@H](C)NC(=O)CCC1CC(OC(=O)NCc2cccc3ccccc23)CC2(CCCC(COC(=O)NCCc3ccccc3OC)O2)O1 (stereo not given in full) | -0.731 (inactive) | -0.193 | 7.29 (inactive) | 1.37 (inactive) | -0.148 (inactive) | 0.494 (inactive) | -0.353 | -0.49 (inactive) | 0.357 (inactive) | 0.512 |
| CCN1C(=O)[C@H]2[C@H]3[C@H](O)[C@H](O)CC(=NO[C@H](C)c4cn([C@H](CO)Cc5ccccc5)nn4)[C@@H]3CC[C@H]2C1=O | -0.238 (inactive) | -0.323 | 0.334 (inactive) | 0.15 (inactive) | -0.0073 (inactive) | 0.123 (inactive) | -0.598 | 0.384 (inactive) | 0.293 (inactive) | -0.116 |
| CCOC(=O)CCN1C(=O)[C@H]2[C@H]3[C@H](O)[C@H](O)CC(=NO[C@@H]4O[C@H](CO)[C@@H](O)[C@H](O)[C@H]4O)[C@@H]3CC[C@H]2C1=O | 0.998 (inactive) | 0.121 | 3.62 (inactive) | 0.155 (inactive) | 1.31 (inactive) | 0.82 (inactive) | -0.235 | -2.95 (inactive) | 0.332 (inactive) | -2.16 |
| COC(=O)[C@@H]1CC[C@H](C)[C@@H](c2ccc(Br)cc2)N1 | -0.824 (inactive) | -0.0879 | -0.452 (inactive) | -0.219 (inactive) | -0.772 (inactive) | -0.0454 (inactive) | -0.0984 | 1.62 (inactive) | -1.48 (inactive) | -0.595 |
| C=CC[C@@H]1C=C[C@H](ON=C[C@@H](NS(=O)(=O)c2ccc(C)cc2)[C@H](C)C=CCC(=O)OC)[C@@H](CO)O1 | 0.171 (inactive) | -0.191 | 1.16 (inactive) | 0.278 (inactive) | 0.0436 (inactive) | 0.343 (inactive) | -0.738 | -0.0272 (inactive) | 0.118 (inactive) | -0.286 |
| CCN(CC)CC(O)CN1CCCCc2nc(C)c(C)cc21 (stereo not given) | 0.219 (inactive) | -0.0544 | -0.446 (inactive) | -1.31 (inactive) | 0.273 (inactive) | -1.55 (inactive) | 1.43 | 0.776 (inactive) | -0.622 (inactive) | 0.419 |
| CC(C)[C@@H](OCc1ccccc1)[C@H](C)C=NO[C@H](C)c1cn([C@@H]2COC[C@H]2O)nn1 | 0.112 (inactive) | -0.111 | 0.551 (inactive) | -0.119 (inactive) | -0.541 (inactive) | 0.172 (inactive) | -0.995 | 0.542 (inactive) | 0.827 (inactive) | 0.704 |
| CC(=O)OC[C@H]1O[C@@H](ON=C2[C@H]3CCn4c(=O)n(-c5ccccc5)c(=O)n4[C@H]3[C@H](O)[C@@H]3O[C@H]23)[C@H](OC(C)=O)[C@@H](OC(C)=O)[C@@H]1OC(C)=O | -0.132 (inactive) | 0.106 | 0.597 (inactive) | 0.454 (inactive) | -0.258 (inactive) | 0.465 (inactive) | -0.862 | -0.186 (inactive) | -0.47 (inactive) | 0.187 |
| CCN1C(=O)[C@H]2[C@@H]3C(=CC[C@H]2C1=O)C(=O)[C@H]1O[C@H]1[C@H]3O | -1.08 (inactive) | -0.214 | 1.17 (inactive) | 0.497 (inactive) | 0.244 (inactive) | 0.282 (inactive) | -0.383 | 0.428 (inactive) | -1.86 (inactive) | 0.121 |
| COC(=O)[C@H](C)NC(=O)CC=C[C@@H](C)[C@@H]1C=C[C@H](O)[C@@H](CO)O1 | 0.645 (inactive) | -0.269 | -0.488 (inactive) | 0.544 (inactive) | -0.0002 (inactive) | 0.0748 (inactive) | 0.244 | 0.534 (inactive) | 0.62 (inactive) | -0.231 |
| COc1ccc(O[C@H]2C=C[C@@H](C#Cc3ccccc3)O[C@@H]2CO)cc1 | 0.311 (inactive) | 0.042 | 2.26 (inactive) | 0.323 (inactive) | -0.24 (inactive) | -0.144 (inactive) | 0.297 | 1.33 (inactive) | -0.196 (inactive) | -0.196 |
| CCCNC(=O)OC[C@H]1O[C@H](CCON=C[C@@H](C)[C@H](OCc2ccccc2)C(C)C)C=C[C@@H]1Oc1ccc(OC)cc1 | -0.103 (inactive) | -0.105 | 1.77 (inactive) | -1.58 (inactive) | 0.141 (inactive) | -2.55 (inactive) | 2.11 | -1.7 (inactive) | 0.368 (inactive) | -0.574 |
| O=C1C[C@@H](O)[C@@H](O)[C@@H]2[C@@H]3C(=O)N(Cc4ccccc4)C(=O)[C@@H]3CC[C@H]12 | -0.675 (inactive) | -0.147 | 1.56 (inactive) | 0.586 (inactive) | 0.215 (inactive) | 0.526 (inactive) | -0.254 | 2.31 (inactive) | -0.79 (inactive) | 0.127 |
| COc1ccc(OC[C@@H]2CC3[C@@H](c4ccc(Br)cc4)[C@H](C)CC[C@H]3C(=O)O2)cc1 (stereo not given in full) | -0.594 (inactive) | -0.106 | 4.49 (inactive) | 1.7 (inactive) | 0.85 (inactive) | 0.759 (inactive) | 0.338 | -0.803 (inactive) | -0.178 (inactive) | -0.351 |
| COCC#Cc1ccc([C@@H]2N[C@H](C(=O)O)CC[C@H]2C)cc1 | -0.0799 (inactive) | -0.194 | -0.398 (inactive) | -0.478 (inactive) | -0.571 (inactive) | -0.867 (inactive) | 2.16 | -2.01 (inactive) | 0.301 (inactive) | 0.723 |
| COC(=O)[C@H](C)NC(=O)CCC1CC(OC(=O)NCc2cccc3ccccc23)CC2(CCCC(COC(=O)NCCC(C)C)O2)O1 (stereo not given in full) | 0.782 (inactive) | 0.423 | 6.93 (inactive) | 0.663 (inactive) | -0.355 (inactive) | 0.197 (inactive) | -0.463 | 1.74 (inactive) | 0.703 (inactive) | 1.52 |
| CO[C@@H]1C=CCC(=O)N[C@@H](C)C(=O)OC[C@@H](OC)[C@H](C)C=CCC(=O)OC[C@H]1C | 0.0083 (inactive) | -0.149 | -0.0896 (inactive) | 0.233 (inactive) | 0.442 (inactive) | 0.205 (inactive) | 0.15 | -0.27 (inactive) | 0.0964 (inactive) | -0.367 |
| CC(CCN1CCCc2nc(C)c(C)cc21)=NO[C@H](C)c1cn([C@H](CO)Cc2ccccc2)nn1 | 0.115 (inactive) | 0.0402 | 5.14 (inactive) | 0.985 (inactive) | 2.45 (inactive) | 0.638 (inactive) | -0.0039 | -0.443 (inactive) | -0.076 (inactive) | 0.863 |
| CC(CCC(=O)OC[C@H]1O[C@H](C#Cc2ccccc2)C=C[C@@H]1Oc1ccc(C)cc1)=NOC(C)CN1CCCc2nc(C)c(C)cc21 (stereo not given in full) | -0.651 (inactive) | 0.106 | 5.4 (inactive) | 0.859 (inactive) | 0.785 (inactive) | 0.735 (inactive) | -0.624 | -0.866 (inactive) | -0.435 (inactive) | -0.297 |
| CC(C)CON=C1C[C@@H](O)[C@@H](O)[C@@H]2[C@@H]3C(=O)N(Cc4ccc5c(c4)OCO5)C(=O)[C@@H]3CC[C@@H]12 | -0.0395 (inactive) | -0.28 | 7.64 (inactive) | 0.859 (inactive) | -0.0127 (inactive) | 0.548 (inactive) | -0.333 | -0.569 (inactive) | 0.409 (inactive) | 0.443 |
| CC(=O)OC[C@H]1O[C@@H](ON=C(C)CCC(=O)OC[C@H]2O[C@H](C#Cc3ccccc3)C=C[C@@H]2Oc2ccc(C)cc2)[C@H](OC(C)=O)[C@@H](OC(C)=O)[C@@H]1OC(C)=O | -0.446 (inactive) | -0.265 | 2.56 (inactive) | 1.11 (inactive) | 0.63 (inactive) | 0.612 (inactive) | -0.635 | 1.04 (inactive) | 1.2 (inactive) | 1.38 |
| CC(C)CON=C1C[C@@H](O)[C@@H](O)[C@@H]2[C@@H]3C(=O)N(Cc4ccccc4)C(=O)[C@@H]3CC[C@H]12 | -1.41 (inactive) | -0.249 | 1.12 (inactive) | -1.19 (inactive) | 0.99 (inactive) | -1.6 (inactive) | 0.0105 | 1.48 (inactive) | 0.209 (inactive) | 0.588 |
| CCN1C(=O)[C@H]2[C@H]3[C@H](O)[C@H](O)CC(=NO[C@@H]4O[C@H](CO)[C@@H](O)[C@H](O)[C@H]4O)[C@H]3CC[C@H]2C1=O | -0.462 (inactive) | -0.234 | -0.875 (inactive) | 0.0108 (inactive) | -0.677 (inactive) | 0.109 (inactive) | -0.218 | 1.4 (inactive) | 0.422 (inactive) | -1.28 |
| CCOC(=O)[C@H](CC(C)C)NC(=O)CCC1CC(OC(=O)NCc2ccc3c(c2)OCO3)CC2(CCCC(COC(=O)NCCc3ccc(Cl)cc3)O2)O1 (stereo not given in full) | 0.386 (inactive) | 0.213 | 1.83 (inactive) | -0.39 (inactive) | -0.254 (inactive) | -0.144 (inactive) | -0.793 | 0.747 (inactive) | 0.575 (inactive) | 0.301 |
